# Assay results as given in PubChem BioAssay AID1259418 (Broad Institute, 2018).
# Screen size: about 3,400 compounds; about 840 (25%) were called active. Inconclusive results (about 11%) are left out. The list is a sample of the results. Measured potencies and affinities stand elsewhere. Unmarked numbers belong to inactive results.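 Rule for the calls: active = fitted half-maximal concentration of signal decrease at or below twice the sample's top tested concentration; inconclusive = flat curve between -70 and -30 percent, or poor fit; inactive = flat within 30 percent, signal rise, or potency above limit.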
# Assay: T. gondii growth inhibition with IFN-gamma, dose response, cell-based, ME49Luc, HeLa, luciferase, 72 h (AID 1259418)
# Conditions: T. gondii ME49Luc in IFN-y HeLa, stronger effect = lower value, -100% = high-dose IFN-γ control wells; at 19.5 µM unless noted
row,SMILES,max activity
1,CCOc1ccc(CCNc2nc(-c3ccc(Cl)cc3)nc3ccccc23)cc1OCC,-12.8% [at 0.35 µM]
2,NCCCCCCNS(=O)(=O)c1ccc2c(Cl)cccc2c1,23.8%
3,O=C(Nc1ccc(F)cc1)Nc1ccc(-c2nc(-c3ccccc3)co2)cc1,-15.1% [at 1.35 µM]
4,COc1ccc(CNC(=O)Nc2ccc(-c3nc(-c4cc(C)ccc4C)co3)cc2)cc1,11.5%
5,COc1ccc(Cl)cc1S(=O)(=O)Nc1ccc(-c2nc(-c3ccc(C)cc3C)co2)cc1,11.6% [at 0.16 µM]
6,COc1ccccc1CNC(=O)CCC1N=C2c3ccccc3N=C(SCc3ccc(Cl)cc3)N2C1=O (centres undefined),16% [at 2.6 µM]
7,CCCCNC(=O)CCC1N=C2c3ccccc3N=C(SCc3ccccc3F)N2C1=O (centres undefined),-6.88% [at 2.6 µM]
8,CCCCNC(=O)CC1N=C2c3ccccc3N=C(SCc3ccccc3Cl)N2C1=O (centres undefined),-10.2%
9,CCCCNC(=O)CCC1N=C2c3ccccc3N=C(SCC#N)N2C1=O (centres undefined),51.3%
10,CCCCNC(=O)CCC1N=C2c3ccccc3N=C(SCC(=O)OCC)N2C1=O (centres undefined),-17.8% [at 2.6 µM]
11,CCCCNC(=O)CCC1N=C2c3ccccc3N=C(SCc3cc(=O)n4ccccc4n3)N2C1=O (centres undefined),21.9% [at 0.68 µM]
12,CCc1ccc(-c2noc(-c3nnn(Cc4nc(-c5ccc(C)cc5)oc4C)c3C)n2)cc1,8.04% [at 0.68 µM]
13,COc1ccc(OC)c(S(=O)(=O)Nc2ccc(-c3nc(-c4ccc(C)c(C)c4)co3)cc2)c1,20.8% [at 1.35 µM]
14,Cc1ccc(-c2nc(Cn3nnc(-c4nc(-c5ccc(C)c(C)c5)no4)c3C)c(C)o2)cc1,-11% [at 2.6 µM]
15,Cc1ccc(NC(=O)N2CCN(Cc3nc(-c4ccccc4C)oc3C)CC2)cc1Cl,14% [at 1.35 µM]
16,O=C(NCCc1csc(-c2ccccc2)n1)[C@H]1CCCN1C(=O)c1ccc(F)c(F)c1,13.1% [at 0.16 µM]
17,CCc1ccc(NC(=O)N2CCc3nc(-c4ccc(OC)c(OC)c4)sc3C2)cc1,7.81% [at 0.16 µM]
18,O=C1CCc2cc(NC(=O)c3cccnc3)ccc2N1,9.01% [at 1.35 µM]
19,Cc1ccc(-c2coc(-c3ccc(NC(=O)c4c(F)cccc4F)cc3)n2)cc1,20.4% [at 5 µM]
20,Cc1ccc(-c2nc3c(s2)CN(S(=O)(=O)c2ccc(F)cc2)CC3)cc1,8.68% [at 10 µM]
21,CCc1nc(OCC(=O)Nc2ccc(C(C)C)cc2)c2ccccc2n1,25.6% [at 10 µM]
22,COc1ccc(-c2nc(Nc3ccccc3Cl)c3ccccc3n2)cc1,-9.71% [at 0.35 µM]
23,COc1cccc(CNC(=O)Nc2ccc(-c3nc(-c4ccccc4)co3)cc2)c1,78.4%
24,Cc1cccc(-c2nc(Cn3nnc(-c4nc(-c5ccccc5Br)no4)c3C)c(C)o2)c1,9.01% [at 2.6 µM]
25,CCCCNC(=O)CCC1N=C2c3ccccc3N=C(SCc3ccc(C)cc3)N2C1=O (centres undefined),25.3% [at 2.6 µM]

row,SMILES,max activity
1,CN(C)c1cccc(C(=O)N2CCC3(CC2)Nc2ccc(Cl)cc2-n2cccc23)c1,-25.9% [at 10 µM]
2,Cc1nc(OCC(=O)Nc2cc(Cl)ccc2Cl)c2ccccc2n1,20.7% [at 0.68 µM]
3,Cc1ccc(-c2coc(-c3ccc(NS(=O)(=O)c4cccc(Cl)c4C)cc3)n2)c(C)c1,16.4% [at 2.6 µM]
4,Cc1ccc(-c2coc(-c3ccc(NS(=O)(=O)c4ccc(C(C)C)cc4)cc3)n2)c(C)c1,-13.7%
5,Cc1ccc(-c2coc(-c3ccc(NS(=O)(=O)c4cccc(Cl)c4)cc3)n2)c(C)c1,-22.9%
6,COc1ccc(S(=O)(=O)Nc2ccc(-c3nc(-c4ccc(C)cc4C)co3)cc2)cc1,26.2% [at 5 µM]
7,Cc1ccc(S(=O)(=O)Nc2ccc(-c3nc(-c4ccc(C)cc4C)co3)cc2)cc1,12.9% [at 0.16 µM]
8,Cc1ccc(-c2coc(-c3ccc(NS(=O)(=O)c4ccc(N5CCCC5=O)cc4)cc3)n2)c(C)c1,-11% [at 0.68 µM]
9,Cc1ccc(-c2coc(-c3ccc(NS(=O)(=O)c4ccc(C(C)(C)C)cc4)cc3)n2)c(C)c1,-14.9%
10,CCCc1ccc(S(=O)(=O)Nc2ccc(-c3nc(-c4ccc(C)cc4C)co3)cc2)cc1,-16.7% [at 0.16 µM]
11,Cc1nc(OCC(=O)Nc2ccccc2Br)c2ccccc2n1,28.1% [at 0.16 µM]
12,Cc1ccc(C)c(-c2nc(CN3CCc4c(sc5c4CCCC5)C3c3ccccc3)c(C)o2)c1 (centres undefined),15.8%
13,COc1ccccc1-c1nc(Cn2nnc(-c3nc(-c4ccc5c(c4)OCO5)no3)c2C)c(C)o1,8.21% [at 0.35 µM]
14,O=C(Nc1ccc(-c2nc(-c3ccccc3)co2)cc1)Nc1cccc(Cl)c1,19.9% [at 0.16 µM]
15,O=C(c1cccnc1)N1CCC2(CC1)Nc1ccc(Cl)cc1-n1cccc12,-27.3% [at 0.16 µM]
16,O=C(NC1CC(=O)N(c2ccc(Cl)cc2)C1)C(=O)c1c[nH]c2ccccc12 (centres undefined),22.9% [at 2.6 µM]
17,CCOc1ccc(N2CC(NC(=O)C(=O)c3c[nH]c4ccccc34)CC2=O)cc1 (centres undefined),10.2% [at 10 µM]
18,O=C(Nc1ccc(-c2nc(-c3ccccc3)co2)cc1)Nc1ccc(Br)cc1F,58.9% [at 10 µM]
19,Cc1oc(-c2ccccc2)nc1Cn1nc2n(Cc3ccc(F)cc3)c(=O)c3nn(C)cc3n2c1=O,15.8%
20,Cc1ccc(Cn2c(=O)c3nn(C)cc3n3c(=O)n(Cc4nc(-c5ccc(C)cc5)oc4C)nc23)cc1,11.5% [at 2.6 µM]
21,Cc1cccc(NC(=O)Nc2ccc(-c3nc(-c4ccccc4)co3)cc2)c1,16.2% [at 0.16 µM]
22,CN1C(=O)CCc2cc(NC(=O)CC3CCCCC3)ccc21,8.53%
23,CN1C(=O)c2cc(NC(=O)c3cccc(F)c3)ccc2OC[C@@H]2O[C@@H](CC(=O)NCC3CCCCC3)CC[C@@H]21,-24.1%
24,COc1ccc(-c2nc(Nc3cccc(Cl)c3)c3ccccc3n2)cc1,22.1% [at 0.35 µM]
25,CCN(CC)C(=O)C1Cn2ccnc2C2(CCN(CC(C)C)CC2)O1 (centres undefined),37.9%

row,SMILES,max activity
1,O=C(NCCc1csc(-c2ccccc2)n1)C1CCN(C(=O)Cc2cccs2)CC1,5.42% [at 0.35 µM]
2,Cn1nnc2c(NCCSc3c[nH]c4ccccc34)ncnc21,5.75% [at 0.16 µM]
3,CN1C(=O)CCc2cc(NC(=O)C3CCCC3)ccc21,11.7%
4,O=C1CCc2cc(NC(=O)C3CC3)ccc2N1,-5.5% [at 5 µM]
5,CC(C)N1CCC(c2ccnc3c(C(=O)N4CCCN(C)CC4)ncn23)CC1,39%
6,Cc1ccc(S(=O)(=O)N2CCC3(CC2)NCCN=C3NCc2cccc(F)c2)cc1C,6.41% [at 5 µM]
7,Cc1ccc(S(=O)(=O)N2CCC3(CC2)NCCN=C3NCc2ccc(F)c(Cl)c2)c(C)c1,14% [at 5 µM]
8,COc1ccccc1CCC(=O)N1CCC[C@@H]1C(=O)NCCc1csc(-c2ccccc2)n1,-10.5%
9,Cc1nc(N2CCCC2)nc2c1CCN(S(=O)(=O)c1ccccc1)CC2,10.7% [at 10 µM]
10,Cc1ccc(S(=O)(=O)N2CCC3(CC2)NCCN=C3NCc2ccc(F)cc2)cc1C,30.3% [at 5 µM]
11,CCC1CCCCN1S(=O)(=O)c1cc(-c2nc(C)c(C)s2)sc1C (centres undefined),7.15% [at 0.68 µM]
12,Cc1nc(CCNC(=O)[C@H]2CCCN2S(=O)(=O)c2cnn(C(F)F)c2C)cs1,13.7% [at 10 µM]
13,Cc1ccc2c(c1C)-n1cccc1C1(CCN(C(=O)c3cccnc3)CC1)N2,5.96% [at 0.68 µM]
14,COc1ccccc1C#Cc1ccc([C@@H]2[C@H](CO)N3CCCCN(C(=O)C4CCC4)C[C@@H]23)cc1,14.6% [at 5 µM]
15,COc1ccccc1C#Cc1ccc([C@H]2[C@@H](CO)N3CCCCN(C(=O)C4CCC4)C[C@H]23)cc1,-7.46% [at 0.08 µM]
16,Cc1cccc(-c2nc(Cn3nnc(-c4nc(-c5ccc6c(c5)OCO6)no4)c3C)c(C)o2)c1,-10.5% [at 0.16 µM]
17,Cc1ccc(CNc2nc(-c3ccc(Cl)cc3)nc3ccccc23)o1,42.3%
18,Cc1ccc(NC(=O)Nc2ccc(-c3nc(-c4cc(C)ccc4C)co3)cc2)cc1,5.44% [at 2.6 µM]
19,COc1cccc(CNC(=O)Nc2ccc(-c3nc(-c4ccc(C)cc4C)co3)cc2)c1,20.1%
20,COc1ccccc1CN1CCc2nc(SCc3nc(-c4ccc(C)cc4)oc3C)[nH]c(=O)c2C1,34.1%
21,Clc1ccc(-c2nc(N3CCN(C4CCCCC4)CC3)c3ccccc3n2)cc1,19% [at 0.16 µM]
22,COc1ccc(-c2nc(N3CCC(c4ccccc4)C3)c3ccccc3n2)cc1 (centres undefined),-14.1% [at 2.6 µM]
23,CC1CCN(c2nc(-c3ccc(Cl)cc3)nc3ccccc23)CC1,5% [at 10 µM]
24,Clc1ccc(-c2nc(N3CCC(Cc4ccccc4)CC3)c3ccccc3n2)cc1,11.8%
